{"source": "ChEMBL document CHEMBL3433997", "about": "“St. Jude Leishmania screening dataset” (2016)"}
{"target": "Hexose transporter 1 (Plasmodium falciparum) (UniProt O97467)", "experiment": "ST_JUDE_LEISH: Cytotoxicity at 2uM final concentration against transgenic Leishmania Mexicana promastigotes LmPfHT that are glucose transport deficient and complemented with the Plasmodium falciparum hexose transporter. Activity is measured by DNA content using SYBR green in vitro", "type": "functional", "units": {"inhibition": "%"}}
{"smiles": "CS(=O)(=O)Nc1ccc2[nH]cc(C3CCN(CCCCCNC(=O)/C=C/c4ccc(Cl)c(Cl)c4)CC3)c2c1", "inhibition": 3.77}
{"smiles": "CN(C)CCCNCc1ccc(-c2ccc(C(F)(F)F)cc2)cc1", "inhibition": 4.5}
{"smiles": "Cc1nc(-c2ccc(-c3ccc(C(=O)Nc4ccc(Cl)c(N5CCN(C)CC5)c4)cc3)c(C)c2)no1", "inhibition": 7.83}
{"smiles": "Cc1cc(NCCCN2CCCC2=O)n2c(nc3ccccc32)c1C#N", "inhibition": 3.33}
{"smiles": "CC1CN(c2ccc3occ(C(=O)Nc4ccc(-c5ccncc5)c(Cl)c4)c3c2)CC(C)N1C", "note": "(stereo not given)", "inhibition": 3.33}
{"smiles": "CCCCCC(=O)N1CCOC(CCN2CCc3c(c4ccccc4n3C)C2)(c2ccc(Cl)c(Cl)c2)C1", "note": "(stereo not given)", "inhibition": 7.81}
{"smiles": "Nc1nc(N)c2c(Oc3ccc(Cl)c(Cl)c3)cccc2n1", "inhibition": -0.05}
{"smiles": "CCC[C@@H]([C@@H](CC(C)C)C(=O)N[C@@H](CCC/N=C(/N)NS(C)(=O)=O)C(=O)Nc1nccs1)N(O)C=O", "inhibition": 9.74}
{"smiles": "CC(C)NCc1ccc(-c2ccc(CN3CCCC(c4ccccc4)C3)cc2)c(C(=O)NC2Cc3ccccc3C2)c1", "note": "(stereo not given)", "inhibition": 17.4}
{"smiles": "CC(Cc1ccc(NC(=O)c2ccc(CNCc3ccccc3)cc2)cc1)N(CCc1cccc(Cl)c1)C(=O)OC(C)(C)C", "note": "(stereo not given)", "inhibition": 4.74}
{"smiles": "COc1ccccc1CNC(=O)c1ccc(N2CCN(c3ccncc3)CC2)cn1", "inhibition": 2.84}
{"smiles": "O=C(C=Cc1ccc(-c2nc3ccccc3[nH]2)cc1)NC1CCN(Cc2ccccc2)CC1", "inhibition": 1.99}
{"smiles": "O=C(Nc1cccc(Oc2ccccc2)c1)N[C@H]1CCN(Cc2ccc(OCCCN3CCCCC3)cc2)C1", "inhibition": 5.18}
{"smiles": "Cc1cc(N[C@@H](Cc2ccccc2)C(=O)Nc2ccccc2)nc(NCCN2CCCC2)n1", "inhibition": -2.84}
{"smiles": "Cc1cc(N2CCCCC2)nc2ccc(NC(=O)c3cncc(Br)c3)cc12", "inhibition": 9.8}
{"smiles": "COc1ccc(C(C(=O)NC2CCN(C[C@H](O)c3ccnc4ccc(OC)cc34)CC2)N2CCN(c3ccc(F)cc3)CC2)cc1", "note": "(stereo not given in full)", "inhibition": 1.23}
{"smiles": "COc1ccc2c(C)cc(NCCCN(C)C)nc2c1", "inhibition": -0.64}
{"smiles": "CN(C)CCn1c(N)c(-c2nc3ccccc3s2)c2nc(C#N)c(C#N)nc21", "inhibition": 1.76}
{"smiles": "COc1ccc2nccc(NC(=O)OC3CCC(NCc4ccc5c(n4)NC(=O)CS5)CC3)c2c1", "note": "(stereo not given)", "inhibition": 4.67}
{"smiles": "Cc1ccc(NC(=O)c2ccc(NCCCN3CC(C)CC(C)C3)c([N+](=O)[O-])c2)cc1F", "note": "(stereo not given)", "inhibition": 5.06}
{"smiles": "O=[N+]([O-])c1ccc(C(O)CNCCc2ccccc2)cc1OCc1ccccc1", "note": "(stereo not given)", "inhibition": 14}
{"smiles": "O=c1c(NCCCN(Cc2ccc(F)cc2)c2ccccn2)c(NCc2cccnc2)c1=O", "inhibition": 1.81}
{"smiles": "Cn1nccc1C(=O)NCCNCc1ccc(-c2ccc(-c3nc4cc(F)ccc4[nH]3)cc2)cc1", "inhibition": 4.48}
{"smiles": "O=C(Nc1ccc(OC2CCN(Cc3ccccc3)CC2)c(Cl)c1)c1ccc(F)cc1", "inhibition": 2}
{"smiles": "CC(CNC1CCN(CCn2c(=O)ccc3ccc(F)cc32)CC1)c1ccccc1", "note": "(stereo not given)", "inhibition": -1.07}
{"smiles": "CC1(C)N=C(N)N=C(N)N1CCc1ccccc1", "inhibition": 7.56}
{"smiles": "Cc1cc(OCCCN2CCC(NS(=O)(=O)c3ccc(Cl)c(Cl)c3)C2)c2ccccc2n1", "note": "(stereo not given)", "inhibition": 4.67}
{"smiles": "CC(C)(C)[C@@H](Nc1ccc(C#N)c2ccccc12)C(=O)NC1(Cc2ccc(O)c(Br)c2)CCCC1", "inhibition": 3.09}
{"smiles": "O=C(NCc1ccc(C(=O)NCc2cccc3ccccc23)cc1)c1ccc(O)c(-c2ccc(Cl)c(Cl)c2)c1", "inhibition": 2.17}
{"smiles": "CCOc1cc2c(cc1OCC)C(c1cc(OC)c(O)cc1Cl)NCC2", "note": "(stereo not given)", "inhibition": 0.45}
{"smiles": "O=C(Nc1cccc(-c2ccc(-c3nc4cc(C(F)(F)F)ccc4[nH]3)cc2)c1)c1csnn1", "inhibition": 8}
{"smiles": "COc1cc(C(=O)N2CCN(C(C)C)CC2)ccc1CN(C)CCCN1CCN(c2cccc(Cl)c2Cl)CC1", "inhibition": 0.33}
{"smiles": "CC1CN(Cc2cccc(-c3ccc(-c4nc5ccccc5[nH]4)cc3)c2)CC(C)O1", "note": "(stereo not given)", "inhibition": 4.42}
{"smiles": "O=C(Nc1ccc(N2CCCN(Cc3cccc(F)c3)CC2)cc1)c1ccc(F)cc1", "inhibition": 5.55}
{"smiles": "CCc1cn2c3c(cc(C(=O)N[C@@H](Cc4cc(F)cc(F)c4)[C@H](O)CNC4CCOCC4)cc13)N(C)S(=O)(=O)CC2", "inhibition": -1.91}
{"smiles": "COCCCNc1sc(S(=O)(=O)c2ccccc2)nc1S(=O)(=O)c1ccc(C)cc1", "inhibition": -2.3}
{"smiles": "CCN(CC)CCCn1c(N)c(-c2nc3ccccc3[nH]2)c2nc(C#N)c(C#N)nc21", "inhibition": 6.56}
{"smiles": "CC(C)NC(=O)c1cccc(-c2ccc(OCCN3CCCC3c3cc4ccccc4[nH]3)cc2)c1", "note": "(stereo not given)", "inhibition": 3.47}
{"smiles": "O=C(N[C@@H](CC1CCCCC1)C(=O)NCc1cccc(C(F)(F)F)c1)c1ccc(O)c(-c2ccc(Cl)c(Cl)c2)c1", "inhibition": 1.58}
{"smiles": "COc1ccc(C(=O)N2CCC3(CC2)C(=O)N(CC(=O)NC2CCCCC2)CN3c2ccccc2)c(OC)c1", "inhibition": 3.6}
